# Experimental data taken from publication PMC5540273 (PLoS ONE, 2017).
# Legend:
# Settings in all cases: concentration: 1 μM, replicates: in singlicate; n = 1
# [1] = system: MARK4
# [2] = system: MAST1
# [3] = system: T1, MEK1
# T1 construct: gene MAP2K1
# [4] = system: T2, MEK2
# T2 construct: gene MAP2K2
# [5] = system: T3, MEK3
# T3 construct: gene MAP2K3
# [6] = system: T4, MEK4
# T4 construct: gene MAP2K4
# [7] = system: T5, MEK5
# T5 construct: gene MAP2K5
# [8] = system: T6, MEK6
# T6 construct: gene MAP2K6
# [9] = system: MELK
# [10] = system: MERTK
# [11] = system: MET
# [12] = system: T7, MINK
# T7 construct: gene MINK1
# [13] = system: MKK7
# [14] = system: MKNK1
# [15] = system: MKNK2
# [16] = system: T8, MLCK
# T8 construct: gene MYLK3
# [17] = system: T9, MLK1
# T9 construct: gene MAP3K9
# [18] = system: MLK2
# [19] = system: MLK3
# [20] = system: MRCKA
# 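Also: KINOMEscan kinase panel screen.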
Compound,%Inh [1] [%],%Inh [2] [%],%Inh [3] [%],%Inh [4] [%],%Inh [5] [%],%Inh [6] [%],%Inh [7] [%],%Inh [8] [%],%Inh [9] [%],%Inh [10] [%],%Inh [11] [%],%Inh [12] [%],%Inh [13] [%],%Inh [14] [%],%Inh [15] [%],%Inh [16] [%],%Inh [17] [%],%Inh [18] [%],%Inh [19] [%],%Inh [20] [%]
CCC(=O)c1c(-c2ccccc2)c2cc(Cl)ccc2c(=O)n1Cc1cc(S(C)(=O)=O)n(CC(F)F)n1,0,0,1,12,0,18,0,0,0,0,6,0,0,0,0,0,42,0,0,0
COC(=O)c1c(-c2ccccc2)c2cc(Br)ccc2c(=O)n1Cc1ccc(S(C)(=O)=O)cc1,1,21,13,7,2,17,29,17,12,4,2,10,19,8,0,3,1,0,0,0
COc1cc(Nc2nccc(N3CCC(NC(=O)C4COc5ccccc5O4)C3)n2)cc(OC)c1OC (stereo not drawn) [GSK1379761],0,0,25,0,0,0,97.2,0,11,36,19,0,0,0,31,12,63,4,44,0
Cl.c1ccc(Cn2cnc3cc(Nc4ncnc5ccccc45)ccc32)cc1 [GW272142],0,0,0,0,0,8,56,0,13,10,33,0,17,0,6,0,0,0,11,16
COc1cccc(C2=C(Nc3cccc(C(=O)O)c3)C(=O)NC2=O)c1 [SB-390770],23,35,0,10,0,16,4,0,21,3,0,7,15,2,0,0,0,47,45,17
O=c1cc(N2CCOCC2)nc2n(Cc3ccc(F)c(Cl)c3)ccn12 [GSK2297099],0,0,0,0,0,5,1,14,0,0,0,0,0,5,1,7,0,0,0,0
Cc1cccc(-c2cc(-c3c[nH]nc3-c3ccccn3)ccn2)c1 [GW679395],0,0,0,0,0,36,27,0,0,12,0,38,3,0,2,0,0,0,0,9
COc1cc(Nc2ccnc3ccc(C(F)(F)F)cc23)cc(OC)c1OC [GW577382],11,4,14,0,0,32,50,0,13,27,0,17,0,29,9,0,3,31,23,22
CCc1ccc(-c2ccc3c(c2)-c2nn(C)cc2S(=O)(=O)N3C)cc1,16,0,53,18,17,0,27,0,0,0,0,41,16,37,0,28,1,29,11,0
